Bioassay records from PubChem BioAssay.
TGFb SMAD3 inh: blocks TGF-b signaling; HepG2 CAGA-GFP TGF-b/SMAD3 reporter, GFP fluorescence, 18 h; TGF-beta stimulated, 500 pg/mL final; Potency, µM (top dose mostly 46.1 µM), for the others: at the top dose activity, negative = inhibition, most hits filed as inhibitors; hit rate 1.2% among 410,000; further: potency means the concentration at half of the fitted maximal effect; on the % scale 0 is the no-effect control and ±100 the full control effect; nearly all actives have a fitted effect of over 65% in size
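HEPG2 CAGA-GFP cells (1000/well, DMEM with 1% FBS) were pre-incubated 2 h at 37 degrees C, given compound by pin tool, then stimulated with TGF-beta at 500 pg/mL final for 18 h before per-cell GFP fluorescence imaging.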
TDP1 block: inhibitors of human tyrosyl-DNA phosphodiesterase TDP1 | Q9NUW8 | recombinant TDP1, AlphaScreen DNA substrate cleavage | Potency, µM (doses to about 130 µM), for the others: top-dose activity change, negative = inhibition, actives largely listed as inhibitors | hit rate 0.28% among 350,000 | AID 485290; further: potency means the concentration at half of the fitted maximal effect; on the % scale 0 is the no-effect control and ±100 the full control effect; nearly all actives have a fitted effect of over 40% in size
Target sequence (Q9NUW8 whole entry, looked up): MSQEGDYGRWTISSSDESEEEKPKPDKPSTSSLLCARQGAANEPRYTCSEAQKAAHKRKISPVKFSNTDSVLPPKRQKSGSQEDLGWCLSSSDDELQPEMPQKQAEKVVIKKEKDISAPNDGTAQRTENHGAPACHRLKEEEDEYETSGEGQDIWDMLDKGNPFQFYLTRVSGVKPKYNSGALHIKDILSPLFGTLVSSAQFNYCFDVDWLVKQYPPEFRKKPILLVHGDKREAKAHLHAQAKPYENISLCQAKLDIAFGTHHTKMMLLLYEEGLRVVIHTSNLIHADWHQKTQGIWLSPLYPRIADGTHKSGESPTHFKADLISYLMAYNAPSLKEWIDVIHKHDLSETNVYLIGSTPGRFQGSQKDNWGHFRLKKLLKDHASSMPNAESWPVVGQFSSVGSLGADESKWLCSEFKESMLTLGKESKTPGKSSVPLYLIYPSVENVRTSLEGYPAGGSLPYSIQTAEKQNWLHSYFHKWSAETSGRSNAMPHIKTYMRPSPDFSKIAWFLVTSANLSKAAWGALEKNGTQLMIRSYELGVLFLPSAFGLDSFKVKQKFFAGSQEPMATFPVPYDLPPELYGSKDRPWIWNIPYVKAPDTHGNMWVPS
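Recombinant human Tdp1 (E. coli-expressed, 1 nM final) preincubated with compounds 15 min at room temperature, then 5'-biotin/3'-phosphotyrosine-FITC DNA substrate (15 nM final) added for 5 min. AlphaScreen beads (10 ug/ml final) added 10 min; cleavage lowers signal.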
IL1B secr inh: inflammasome signaling inhibition, IL-1 beta readout | THP-1 LPS/ATP IL-1B secretion, AlphaLISA, 16 h; hits give low values | activity change, % at 57.5 µM | hit rate 4.7% among 360,000 | AID 743279; in the data active means activity change below about -50%; inconclusive means mostly about -30% to -49%; further: on the % scale 0 is the no-effect control and ±100 the full control effect
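Secreted IL-1B measured by AlphaLISA bead assay after 16 h compound exposure of THP-1 cells; compounds (final up to 57.5 uM) added 1 h before LPS (250 ng/mL) and ATP (1.25 mM) stimulation; lower signal means less secretion.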
TDP1 cell CPT: DT40-hTDP1 cell growth loss with CPT. AID 686979. chicken DT40 Tdp1-/-;hTDP1 cells + 20 nM CPT, ATP luminescence, 48 h. hit rate 12% among 420,000. Potency, µM (doses to about 46.2 µM), for the others: at the highest dose activity change, negative = growth inhibition, most hits filed as inhibitors; further: potency means the concentration at half of the fitted maximal effect; on the % scale 0 is the no-effect control and ±100 the full control effect; nearly all actives have a fitted effect of over 55% in size
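Cell growth measured by CellTiter-Glo luminescence after a minimum 48 h, 37 C compound exposure with 20 nM CPT in Tdp1-knockout DT40 cells stably expressing hTDP1, seeded 400/well; qHTS titration format.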
DT40 TDP1 no CPT: qHTS for Inhibitors of human tyrosyl-DNA phosphodiesterase 1 (TDP1): qHTS in cells in absence of CPT; AID 686978, 2013; Potency, µM (series often up to 46.2 µM), for inactives: top-dose activity change, negative = growth inhibition, hits mostly inhibitors; DT40 Tdp1-/- hTDP1 cells, no CPT, ATP luminescence, 48 h; hit rate 15% among 420,000; further: potency means the concentration at half of the fitted maximal effect; on the % scale 0 is the no-effect control and ±100 the full control effect; nearly all actives have a fitted effect of over 55% in size
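DT40 Tdp1-/-;hTDP1 cells, no CPT (DMSO vehicle only), 400 cells/well; compounds pin-transferred; ≥48 hr, 37 °C; CellTiter-Glo 30 min RT dark, luminescence read.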
HepG2 tox: counter-screen for TGF-b inhibitors: cytotoxicity in HepG2 cells; HepG2 CAGA-GFP viability, ATP luminescence, 18 h; Potency, µM (series often up to 46.1 µM), inactives show at the highest dose activity change, negative = cytotoxicity, usual class: cytotoxic; hit rate 0.76% among 410,000; further: potency means the concentration at half of the fitted maximal effect
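CellTiter-Glo luminescence gave cytotoxicity after 18 hours at 37 degrees C. The cells were HepG2 CAGA-GFP in 1% FBS DMEM, stimulated with 500 pg/mL TGF-beta after compound addition. %Activity was normalised to no-cell wells (complete cell-killing) and DMSO (no toxicity), and curves were fitted and classified.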
* = called active by the depositor; ? = inconclusive; . = no result shown; [ ] = remark or other dose. A selection: hits, their analogues and other compounds. The true share with any hit is near 18%. Unless noted, the call rests on the fitted dose curve; in most records, active means well fitted curve in the direction sought with a large enough effect; inconclusive means small, poorly fitted or top-dose-only effect, or another doubt; inactive means no such curve, though single readings can be large; an effect the other way counts as inactive or inconclusive.

SMILES | TGFb SMAD3 inh | TDP1 block | IL1B secr inh | TDP1 cell CPT | DT40 TDP1 no CPT | HepG2 tox
CCn1nc(C)cc1C(=O)Sc1ccc(Cl)cc1Cl | ? | . | -62* | 3.7µM* | 3.7µM* | -23%
CCC1CCCCN1C(=O)COc1ccc2c3c(c(=O)oc2c1)CCC3 (stereo not drawn) | 9% | 0%[56.1 µM] | -1 | ? | ? | -1%
COc1ccc(Cl)cc1NS(=O)(=O)c1ccc2[nH]c3c(c2c1)CCCC3 | ? | 9% | . | ? | ? | -74%
CCc1ccc2oc(C(=O)Nc3nc(-c4ccc(F)cc4)ns3)c(C)c2c1 | 0% | 0% | . | ? | ? | -18%
COCCNc1nc(NCc2cccc(OC)c2OC)c2sccc2n1 | -8% | . | 26 | ? | 12µM* | -22%
C[C@@H]1CN([C@H](C)CO)S(=O)(=O)c2ccc(C#Cc3ccccc3)cc2O[C@H]1CN(C)C(=O)Nc1ccc2c(c1)OCO2 | 10% | . | ? | 13µM* | 16µM* | -2%
CC1=C(C)/C(=N/OC(=O)c2cccc([N+](=O)[O-])c2)C=CC1=O | ? | 5% | -4 | 21µM* | 21µM* | -43%
CC(C)C1C(=O)N(Cc2cn(CCC3OCCCO3)nn2)CCS(=O)(=O)N1Cc1ccc(-c2ccc(Cl)cc2)cc1 (stereo not drawn) | -4% | . | 40 | ? | 23µM* | -22%
CCOc1ccc(-c2nnc(SCC(=O)Nc3cccc(OC)c3)nc2-c2ccc(OCC)cc2)cc1 | -10% | 3% | . | -13% | -7% | -2%
CN(C)c1ccc(/C=C/c2ccnc3c(Cl)ccc(Cl)c23)cc1 | 51% | . | . | 11µM* | 10µM* | -7%
CCn1c(=O)n(CC)c2cc(N3CCCCC3)c(NC(=O)Nc3cc(Cl)ccc3OC)cc21 | -17% | 10% | . | 23µM* | 18µM* | -19%
COc1ccc2c3n(nc2c1)CCN=C3c1cc(Cl)c(N)c(Cl)c1 | 6% | 6% | ? | ? | 16µM* | -16%
CCOc1ccc2[nH]c(C)c(CN3CCOCC3)c(=O)c2c1 | 1% | 5% | -11 | -11% | -12% | -28%
Cc1ccc(Oc2ncccc2NC(=O)CC2(CC(=O)O)CCCC2)c2c1CCC2 | -3% | 2% | . | 3% | -25% | 16%
Cc1cccc(NC(=O)c2cccc([N+](=O)[O-])c2O)c1C | ? | . | 5 | 16µM* | 13µM* | -46%
CN(Cc1ccccc1)C(=O)c1ccc(Nc2nc(C(N)COCc3ccccc3)cs2)nc1 (stereo not drawn) | ? | . | ? | ? | ? | -35%
CCOC(=O)C1=C(C)NC(C)=C(C(=O)OCC)C1c1cccc([N+](=O)[O-])c1 | -24% | . | -2 | ? | 23µM* | -18%
CN(CCc1ccccc1)C(C(=O)Nc1ccc2c(c1)OCCO2)C1CC1 (stereo not drawn) | -12% | . | -23 | ? | -19% | -4%
OC(CSc1ccccc1)CN1CCN(c2cccc(Cl)c2)CC1 (stereo not drawn) | -12% | . | -17 | ? | 21µM* | -27%
CC(C)[C@H](NC(=O)c1ccco1)C(=O)N(C)Cc1ccc(C(F)(F)F)cc1 | -1% | 14% | 19 | ? | ? | -8%
COc1cc(/C=N/NC(=S)Nc2cccc(Cl)c2C)ccc1OCC(=O)N1CC(C)OC(C)C1 (stereo not drawn) | ? | 5% | -26 | 15µM* | 15µM* | 11%
COc1ccc(NC(=O)Cn2nnc(C(=O)NCc3ccccc3)c2N)c(OC)c1 | -29% | -3% | 30 | ? | 13µM* | -28%
COc1ccc(/C=C(\C#N)C(=O)NCCc2ccccc2)cc1OCc1ccccc1 | 9% | 3% | -25 | ? | 16µM* | -10%
CCOc1cccc(-c2c(C(=O)N/N=C(\C)c3cccs3)nnn2-c2nonc2N)c1 | ? | 1% | 36 | ? | ? | -39%
N#C/C(=C\c1c(Oc2ccc(Br)cc2)nc2ccccn2c1=O)c1nc2ccccc2s1 | ? | -3% | . | -73% | 16µM* | 6%
SMILES | TGFb SMAD3 inh | TDP1 block | IL1B secr inh | TDP1 cell CPT | DT40 TDP1 no CPT | HepG2 tox
CCOC(=O)c1ccc(N2C(=O)C(O)=C(C(C)=O)C2c2ccccn2)cc1 (stereo not drawn) | 32% | 0% | 13 | 0% | 0% | -1%
CC1CCc2c(sc(NC(=O)CCCOc3ccc(C(C)(C)C)cc3)c2C(N)=O)C1 (stereo not drawn) | 6% | -1%[12.3 µM] | . | ? | ? | 0%
Cc1ccc(C(=O)Nc2ccc(C)c(S(=O)(=O)Nc3ccccc3Cl)c2)s1 | ? | 0% | -62* | ? | ? | -14%
Nc1nc(Sc2ccc([N+](=O)[O-])c3nonc23)c2[nH]cnc2n1 | ? | . | -119* | 1.8µM* | 3.3µM* | -50%
O=C(NCc1ccncc1)Nc1cccc(Cl)c1 | -2% | 8% | 42 | -7% | -21% | -3%
O=C(c1cc(-c2ccncc2)nc2ccccc12)N1CCN(S(=O)(=O)/C=C/c2ccccc2)CC1 | ? | -3% | ? | ? | 18µM* | -25%
O=C(NNC(=O)c1ccncc1)Nc1ccc(N=Nc2ccccc2)cc1 | 3% | . | -4 | -20% | ? | 3%
CSc1ccccc1NC(=O)c1cc(-c2cccnc2)nc2ccc(Br)cc12 | -6% | -11% | ? | ? | 21µM* | 4%
O=P(O)(O)OCC(O)CO (stereo not drawn) | . | . | . | -10% | 0% | .
COc1ccccc1/C=C/C=C(\C#N)C(=O)NC(C)c1ccccc1 (stereo not drawn) | -27% | 6% | -94* | -27% | 21µM* | -7%
CC(C)n1c(/C=C/c2ccccc2)nc2ccccc21 | -4% | -1% | -78* | -6% | ? | 4%
CN(C)c1ccc(/C=C2\N=C(c3ccc(Cl)c([N+](=O)[O-])c3)NC2=O)cc1 | 1% | . | -3 | ? | 10µM* | -1%
Cc1cccc(NC(=O)CNC(=O)Cc2ccc3c(c2)OCCO3)c1C | -5% | -1%[56.1 µM] | -2 | -17% | -7% | -17%
O=C(OCC(=O)N1CCN(c2ccccc2)CC1)c1ccc(O)cc1O | -4% | 1% | 32 | -15% | -10% | 2%
O=S(=O)(NCC1CCC(NS(=O)(=O)c2c(F)cccc2F)CC1)c1ccc2c(c1)OCCO2 (stereo not drawn) | -9% | 3% | . | . | . | 7%
Cc1cccc(C)c1NC(=O)C1c2ccccc2OCC(=O)N1CCc1ccccc1 (stereo not drawn) | . | . | -16 | -21% | ? | .
CN(C(=O)CSc1nc2ccccc2[nH]1)C1CCS(=O)(=O)C1 (stereo not drawn) | -1% | 0% | -4 | 5% | 20% | -1%
